PfHsp90 set2 = inhibits growth of yeast expressing Plasmodium falciparum Hsp90. S. cerevisiae expressing PfHsp90, BacTiter-Glo ATP, 48 h; yeast lacking PDR1 and PDR3 efflux regulators. inhibition, % at 9.4 µM. hit rate 0.32% among 310,000. AID 504621;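 active = every replicate shows inhibition above about 80%, whatever the replicate mean, limit read from the data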
SKKanGAS inh = blocks kanamycin growth of S. pyogenes SKKanGAS strain | BacTiter-Glo, 6 h | inhibition, % at 7.5 µM | hit rate 1.3% among 300,000 | AID 1662;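 active = mean replicate score, as percent of positive control median, at least 50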;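 also: strain carries kanamycin resistance gene driven by streptokinase promoter and grows in 40 µg/ml kanamycin; loss of luminescence reflects streptokinase promoter inhibition or plain growth inhibition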
TIM10 inh = inhibits growth of TIM10 yeast strain; S. cerevisiae TIM10 strain growth, BacTiter-Glo luminescence, 24 h; hit rate 1.4% among 330,000; AID 463195; inhibition, % at 10 µM;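 active = inhibition of 40% or more at the single tested concentration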;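 also: wild-type TIM10 isogenic control strain grown at permissive 25 °C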
tim10-1 inh = tim10-1 yeast growth inhibition; hit rate 2.2% among 330,000; inhibition, % at 20 µM; S. cerevisiae tim10-1 ts strain growth, BacTiter-Glo, 24 h;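 active = inhibition of at least 40%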;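 also: mutant grown at 25 °C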
tim23-1 inh = inhibits growth of tim23-1 mutant yeast; hit rate 1.3% among 330,000; S. cerevisiae tim23-1 growth, BacTiter-Glo luminescence, 24 h; inhibition, % at 20 µM; AID 463212;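 active = growth inhibition of the mutant yeast at or above 50%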;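 also: temperature-sensitive mutant grown at 25 °C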
EBI2 antag = EBI2 (human) antagonism; EBI2 beta-arrestin recruitment, luminescence, 7a,25-OHC stimulated; inhibition, % at 5 µM; hit rate 0.81% among 360,000; in the data active = inhibition above about 38%;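 also: enzyme fragment complementation signal reports receptor beta-arrestin coupling in cells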
Target sequence (P32249 whole entry, looked up, the tested form may be a part): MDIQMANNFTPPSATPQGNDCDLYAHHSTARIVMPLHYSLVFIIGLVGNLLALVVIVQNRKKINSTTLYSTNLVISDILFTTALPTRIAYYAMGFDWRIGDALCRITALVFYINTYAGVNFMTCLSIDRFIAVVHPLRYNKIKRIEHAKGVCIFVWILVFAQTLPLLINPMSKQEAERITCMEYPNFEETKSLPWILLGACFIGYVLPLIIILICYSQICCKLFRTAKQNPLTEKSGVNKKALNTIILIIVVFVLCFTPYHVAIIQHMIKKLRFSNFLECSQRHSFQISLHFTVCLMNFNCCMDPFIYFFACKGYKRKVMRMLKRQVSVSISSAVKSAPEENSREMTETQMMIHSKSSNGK
EBI2 antag conf = EBI2 (human) antagonism, single concentration confirmation; inhibition, % at 5 µM; EBI2 beta-arrestin luminescence, 7a,25-OHC antagonism; hit rate 29% among 2,400; shares compounds with EBI2 antag;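 active = inhibition of at least 50%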
EBI2 agonist = counter-screen for EBI2 antagonists: EBI2 agonist activity; activation, % at 5 µM; shares compounds with EBI2 antag; 2,400 tested, under 10 active; EBI2-expressing cells, agonist mode, luminescence, 60 min; 0% vehicle, 100% 7α,25-dihydroxycholesterol control; AID 652000;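 active = activation of at least 50%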
bGal cs = counter-screen for EBI2 antagonists: E. coli beta-galactosidase inhibition; inhibition, % at 5 µM; purified beta-galactosidase, luminescent Galacton Star, 15 min; shares compounds with EBI2 antag; AID 652176; hit rate 1% among 2,400;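 active = replicate-average signal at least 3 plate SD below neutral wells, shown as high inhibition, flagging enzyme-inhibiting false positives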;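 also: higher means stronger loss of beta-gal luminescence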
Large screens that a line does not name were inactive (follow-up assays come after a bar, where shown). In the library only some 4.7% were active in any assay of this set; here they are far more common.

NC(=O)C1CCN(C(=O)/C(=C/c2ccccc2)NC(=O)c2ccccc2)CC1	none
N#Cc1nc(Cc2cccc3ccccc23)oc1NCc1ccc(F)cc1	EBI2 antag 45 | EBI2 antag conf inactive | EBI2 agonist inactive | bGal cs inactive
Cc1nc(CSc2ccc(Cl)cc2)cc(NCc2ccccc2)n1	EBI2 antag 46.6 | EBI2 antag conf inactive | EBI2 agonist inactive | bGal cs inactive
CCCOc1ccc(/C=C/C(=O)N2CCOCC2)cc1	none
CCCS(=O)(=O)N1CCN(C(=O)COc2ccc(OC)cc2)CC1	EBI2 antag 61.7 | EBI2 antag conf inactive | EBI2 agonist inactive | bGal cs inactive
COc1ccccc1N1CCN(S(=O)(=O)CCNC(=O)/C=C/c2ccc3c(c2)OCO3)CC1	EBI2 antag 78 (no result: PfHsp90 set2, SKKanGAS inh, TIM10 inh, tim10-1 inh, tim23-1 inh) | EBI2 antag conf 59 | EBI2 agonist inactive | bGal cs inactive
Cc1cc(C(=O)NC(=S)Nc2ccccc2N2CCCC2)ccc1[N+](=O)[O-]	none
CCOC(=O)N1CCN(S(=O)(=O)N2CCCC(C(=O)NCc3ccc(C)cc3)C2)CC1 (stereo not drawn)	none (no result: PfHsp90 set2, SKKanGAS inh, TIM10 inh, tim10-1 inh, tim23-1 inh)
O=C1NC(=O)C2(CCCCC2C2CCCCC2)N1 (stereo not drawn)	none (no result: SKKanGAS inh, TIM10 inh, tim10-1 inh, tim23-1 inh)
O=C(c1ccccc1NS(=O)(=O)c1cccc([N+](=O)[O-])c1)N1CCCC1	none
C#Cc1cccc(NC(=O)c2ccc3c(c2)C(=O)N(Cc2cccnc2)C3=O)c1	EBI2 antag 45 | EBI2 antag conf inactive | EBI2 agonist inactive | bGal cs inactive
O=C(c1ccco1)N1CCN(C(=O)c2cc3c(s2)-c2ccccc2OC3)CC1	EBI2 antag 70 | EBI2 antag conf 62 | EBI2 agonist inactive | bGal cs inactive
COc1ccc(-c2nc(N)ncc2-c2ccccc2)c(O)c1	EBI2 antag 61 | EBI2 antag conf inactive | EBI2 agonist inactive | bGal cs inactive
NNc1nc2ccc(F)cc2s1	none
NS(=O)(=O)c1cccc(NC(=O)COC(=O)c2ccccc2C(=O)c2ccccc2)c1	none (no result: SKKanGAS inh)
CCOC(=O)C(CC(=O)c1ccccc1)CC(=O)c1ccccc1	none
Cc1nc(-c2ccccc2)cc(=O)[nH]1	none (no result: PfHsp90 set2)
c1cc[n+](CCC[n+]2ccccc2)cc1	none
O=C(COc1ccc(C(=S)N2CCC(Cc3ccccc3)CC2)cc1)N1CCOCC1	none
Cc1ccccc1Oc1nc2c(C)cccn2c(=O)c1/C=C(\C#N)C(=O)Nc1c(C)n(C)n(-c2ccccc2)c1=O	EBI2 antag 65 | EBI2 antag conf 61 | EBI2 agonist inactive | bGal cs inactive
O=C(O)CCCC(=O)NNc1nc(-c2ccccc2)c2cc(Cl)ccc2n1	none
CCOC(=O)c1c(Nc2ccccc2)sc(/C=C2\C=Nc3ccccc32)c1O	EBI2 antag 52.9 | EBI2 antag conf inactive | EBI2 agonist inactive | bGal cs inactive
O=C(NCCc1c[nH]c2ccccc12)C(=O)NCC(c1ccco1)N1CCN(c2ccccc2)CC1 (stereo not drawn)	EBI2 antag 36.5 | EBI2 antag conf inactive | EBI2 agonist inactive | bGal cs inactive
NS(=O)(=O)c1ccc(CCNc2ccn3nc(-c4ccccc4)cc3n2)cc1	none (no result: PfHsp90 set2, SKKanGAS inh, TIM10 inh, tim10-1 inh, tim23-1 inh)
O=C(NCCc1ccccc1)C1CCC(Cn2c(=O)c3ccccc3n(Cc3cccc(F)c3)c2=O)CC1 (stereo not drawn)	EBI2 antag 61.1 | EBI2 antag conf inactive | EBI2 agonist inactive | bGal cs inactive
C=CCNC(=S)Nc1ccc2cn[nH]c2c1	none
CC(=O)c1cccc(NC(=O)COC(=O)CC2CC3CCC2C3)c1 (stereo not drawn)	none (no result: SKKanGAS inh)
Cc1ccc(/C(N)=N/OC(=O)COc2cccc3ccccc23)cc1	none (no result: PfHsp90 set2, SKKanGAS inh, TIM10 inh, tim10-1 inh, tim23-1 inh)
COc1ccc(OCCN2CCC(C(=O)NC(C)c3cccc4ccccc34)CC2)cc1 (stereo not drawn)	none (no result: PfHsp90 set2, SKKanGAS inh, TIM10 inh, tim10-1 inh, tim23-1 inh)
COc1ccc(-c2cnc(N)nc2-c2ccc(OC)cc2O)cc1	EBI2 antag 81 | EBI2 antag conf inactive | EBI2 agonist inactive | bGal cs inactive
Cc1ccc(C(C)C)c(OCCNC(=O)c2cncc(Br)c2)c1	EBI2 antag 49.6 | EBI2 antag conf inactive | EBI2 agonist inactive | bGal cs inactive
CCOC(=O)c1c(NC(=O)C2=C(C)NC(=S)NC2c2ccc(C)cc2)sc(C)c1C (stereo not drawn)	EBI2 antag 92.3 | EBI2 antag conf inactive | EBI2 agonist inactive | bGal cs inactive
COC(=O)c1c(NC(=O)CN2C(=O)c3ccccc3C2=O)sc(Cc2ccc3c(c2)OCO3)c1C	EBI2 antag 63 | EBI2 antag conf inactive | EBI2 agonist inactive | bGal cs inactive
CN1CCC(N(C)S(=O)(=O)c2ccc(NC(=O)COc3ccc(Cl)cc3)cc2)CC1	EBI2 antag 53.7 (no result: SKKanGAS inh) | EBI2 antag conf inactive | EBI2 agonist inactive | bGal cs inactive
COc1ccc(Nc2nc(-c3sc(C)nc3C)cs2)cc1	EBI2 antag 53.3 | EBI2 antag conf 53.5 | EBI2 agonist inactive | bGal cs inactive
COc1ccc(C(=O)C2CCN(C(=S)NCC3CCCO3)CC2)cc1 (stereo not drawn)	EBI2 antag 61.4 | EBI2 antag conf inactive | EBI2 agonist inactive | bGal cs inactive
CC1(C(=O)NCc2cccnc2)CCN1C(=O)Cc1cccs1 (stereo not drawn)	none (no result: PfHsp90 set2, SKKanGAS inh, TIM10 inh, tim10-1 inh, tim23-1 inh)
Cc1cc(Cl)c2oc(C(=O)N3CCN(c4cnccn4)CC3)c(C)c2c1	EBI2 antag 54 (no result: PfHsp90 set2, SKKanGAS inh, TIM10 inh, tim10-1 inh, tim23-1 inh) | EBI2 antag conf inactive | EBI2 agonist inactive | bGal cs inactive
O=C(NCC(c1ccccc1Cl)N1CCCC1)C1CCN(C(=O)Nc2ccccc2)CC1 (stereo not drawn)	EBI2 antag 52.5 (no result: SKKanGAS inh) | EBI2 antag conf inactive | EBI2 agonist inactive | bGal cs inactive
CC(c1ccccc1)N(CCC(c1ccccc1)C1CCOC(C)(C)C1)C(=O)c1ccco1 (stereo not drawn)	EBI2 antag 44.3 | EBI2 antag conf inactive | EBI2 agonist inactive | bGal cs inactive
O=C(NCc1ccc(Cl)cc1)C1CCC(CNc2c(N3CCCCC3)c(=O)c2=O)CC1 (stereo not drawn)	EBI2 antag 49.7 | EBI2 antag conf inactive | EBI2 agonist inactive | bGal cs inactive
Cc1nnc(-c2cccc(Br)c2)c2cn(-c3cccc(Br)c3)nc12	none
Cc1ccc(Oc2nccc(-c3ccc(Cl)cc3)n2)cc1	none

Compound activity (PubChem)
